Laboratory results as given in PubChem BioAssay AID1159580 (chemical genetic matrix, 2015).
Several values for one entry are separate records, joined by “and”; a condition that tells them apart may be missing. Equal entries are not always repeated. Out of some 5,500 compounds screened, about 2,000 (36%) were called active. Inconclusive results (about 18%) are left out. Cut-off read from the data, not from the text of the source: active = normalized growth mostly below about 0.91 (no sharp cut-off); inconclusive = no clear call, values can overlap the other calls; inactive = mostly above about 0.92. The list shows a part of the results.

Assay: chemical genetic growth profiling, strain panel (AID 1159580);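 note: tested at 20 µM; growth read once vehicle control cultures reached saturation at 30 °C; 1 = growth at the plate median or of vehicle wells; lower values mean less growth of the strain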
Details: S. cerevisiae deletion strains, growth OD

Measured: normalized growth

Nc1ccc(S(=O)(=O)Nc2ccnn2-c2ccccc2)cc1
inactive: locus YAL013W, strain DEP1, stronger effect = lower value 1.04 | locus YAL021C, strain ccr4, stronger effect = lower value 0.986 | locus YAL026C, strain drs2, stronger effect = lower value 0.977 | locus YAL030W, strain snc1, stronger effect = lower value 1.01 | locus YAL040C, strain CLN3, stronger effect = lower value 1.02 | locus YBL061C, strain skt5, stronger effect = lower value 1.01 | locus YBR009C, strain hhf1, stronger effect = lower value 1.01 | locus YBR021W, strain FUR4, stronger effect = lower value 0.994 | locus YBR023C, strain chs3, stronger effect = lower value 0.999 | locus YBR171W, strain sec66, stronger effect = lower value 0.993 | locus YBR229C, strain ROT2, stronger effect = lower value 1.01 | locus YBR231C, strain swc5, stronger effect = lower value 1.01 | locus YBR279W, strain paf1, stronger effect = lower value 0.996 | locus YCL011C, strain gbp2, stronger effect = lower value 0.982 | locus YCL016C, strain dcc1, stronger effect = lower value 0.999 | locus YCL029C, strain bik1, stronger effect = lower value 0.995 | locus YCL061C, strain MRC1 (second series), stronger effect = lower value 1.02 | locus YCL061C, strain MRC1, stronger effect = lower value 0.997 | locus YCL069W, strain vba3, stronger effect = lower value 0.991 | locus YCR088W, strain abp1, stronger effect = lower value 0.982 | locus YDL005C, strain med2, stronger effect = lower value 0.98 | locus YDL035C, strain GPR1, stronger effect = lower value 0.999 | locus YDL040C, strain nat1, stronger effect = lower value 0.993 | locus YDL074C, strain BRE1, stronger effect = lower value 1.02 | locus YDL101C, strain DUN1, stronger effect = lower value 1.02 | locus YDL134C, strain PPH21, stronger effect = lower value 0.995 | locus YDL185W, strain tfp1, stronger effect = lower value 1 | locus YDL192W, strain arf1, stronger effect = lower value 0.995 | locus YDR001C, strain nth1, stronger effect = lower value 0.994 | locus YDR069C, strain doa4, stronger effect = lower value 0.999 | locus YDR101C, strain arx1, stronger effect = lower value 1.01 | locus YDR137W, strain rgp1, stronger effect = lower value 0.938 | locus YDR150W, strain NUM1, stronger effect = lower value 1.02 and 1.01 | locus YDR159W, strain sac3, stronger effect = lower value 1.02 | locus YDR162C, strain NBP2, stronger effect = lower value 0.999 | locus YDR195W, strain ref2 0.961 | locus YDR297W, strain sur2, stronger effect = lower value 0.998 | locus YDR318W, strain mcm21, stronger effect = lower value 0.99 | locus YDR334W, strain swr1, stronger effect = lower value 0.95 | locus YDR335W, strain msn5, stronger effect = lower value 0.998 | locus YDR363W, strain ESC2, stronger effect = lower value 1.01 | locus YDR388W, stronger effect = lower value 1 | locus YDR392W, strain spt3, stronger effect = lower value 0.96 | locus YDR502C, strain sam2, stronger effect = lower value 1.03 | locus YEL003W, strain gim4, stronger effect = lower value 0.986 | locus YEL037C, strain rad23, stronger effect = lower value 0.991 | locus YEL061C, strain CIN8 (second series), stronger effect = lower value 0.992 | locus YEL061C, strain CIN8, stronger effect = lower value 1.01 | locus YER002W, strain NOP16, stronger effect = lower value 1.01 | locus YER015W, strain faa2, stronger effect = lower value 0.997 | locus YER016W, strain bim1, stronger effect = lower value 1.01 | locus YER110C, stronger effect = lower value 0.993 | locus YER111C, strain swi4, stronger effect = lower value 1.01 | locus YER155C, strain BEM2 (second series), stronger effect = lower value 1 | locus YER155C, strain BEM2, stronger effect = lower value 1.01 | locus YER167W, strain BCK2, stronger effect = lower value 1 | locus YFR010W, strain ubp6, stronger effect = lower value 0.986 | locus YGL078C, strain dbp3, stronger effect = lower value 0.999 | locus YGL086W, strain mad1, stronger effect = lower value 1 | locus YGL167C, strain pmr1, stronger effect = lower value 1 | locus YGL173C, strain kem1, stronger effect = lower value 0.986 | locus YGL227W, strain vid30, stronger effect = lower value 0.998 | locus YGL240W, strain doc1, stronger effect = lower value 1.02 | locus YGL248W, strain PDE1, stronger effect = lower value 1.01 | locus YGL253W, strain hxk2, stronger effect = lower value 0.988 | locus YGR135W, strain pre9, stronger effect = lower value 0.994 | locus YGR229C, strain SMI1, stronger effect = lower value 1.03 | locus YGR252W, strain gcn5, stronger effect = lower value 0.958 | locus YHR013C, strain ard1, stronger effect = lower value 1.04 | locus YHR027C, strain rpn1, stronger effect = lower value 0.987 | locus YHR030C, strain SLT2, stronger effect = lower value 1.01 and 0.958 | locus YHR079C, strain IRE1 (second series), stronger effect = lower value 0.994 | locus YHR079C, strain IRE1, stronger effect = lower value 0.967 | locus YHR094C, strain hxt1, stronger effect = lower value 0.988 | locus YHR129C, strain ARP1, stronger effect = lower value 1.01 | locus YHR142W, strain chs7, stronger effect = lower value 0.965 | locus YHR200W, strain rpn10, stronger effect = lower value 0.991 | locus YIL066C, strain RNR3, stronger effect = lower value 1.02 | locus YIL073C, strain SPO22, stronger effect = lower value 0.972 | locus YIL125W, strain kgd1, stronger effect = lower value 1 | locus YIR030C, strain dcg1, stronger effect = lower value 0.993 | locus YJL092W, strain hpr5, stronger effect = lower value 0.984 | locus YJL095W, strain BCK1 (second series), stronger effect = lower value 0.996 | locus YJL095W, strain BCK1, stronger effect = lower value 1.05 and 0.981 | locus YJL115W, strain asf1, stronger effect = lower value 0.965 | locus YJL129C, strain trk1, stronger effect = lower value 0.991 | locus YJL134W, strain LCB3, stronger effect = lower value 1 | locus YJL154C, strain vps35, stronger effect = lower value 0.979 | locus YJL164C, strain tpk1, stronger effect = lower value 0.994 | locus YJL166W, strain qcr8, stronger effect = lower value 1.01 | locus YJL168C, strain set2, stronger effect = lower value 0.996 | locus YJL187C, strain SWE1 (second series), stronger effect = lower value 1.02 | locus YJL187C, strain SWE1, stronger effect = lower value 1 | locus YJR043C, strain POL32, stronger effect = lower value 1 | locus YJR066W, strain TOR1, stronger effect = lower value 0.888
